Screens (PubChem BioAssay)
The list is not random: actives were taken first. Their share in the collection is about 12%.
HP1b binding inh – HTS for Inhibitors of HP1-beta Chromodomain Interactions with Methylated Histone Tails. Chromobox protein homolog 1 (Homo sapiens), P83916. AlphaScreen HP1-beta / biotin-H3K9me3 peptide binding. Potency, µM (titrated, usually from 114 µM), for the others: at the top dose activity change, negative = inhibition, most hits filed as inhibitors. 390,000 tested, 0.56% active. AID 540317, 2011; further: nearly all actives have a fitted effect of over 70% in size
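AlphaScreen: HP1-beta (50 nM) preformed 30 min with biotin-H3(1-18)K9me3 peptide (50 nM) in PBS pH 7.4, 0.01% Tween-20. Compound added for 30 min at RT, then streptavidin donor/nickel chelate acceptor beads (10 ug/mL) for 30 min.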
TDP1 inh – qHTS Assay for Inhibitors of Tyrosyl-DNA Phosphodiesterase (TDP1) | Potency, µM (doses to about 130 µM), without a hit: top-dose activity change, negative = inhibition, most hits filed as inhibitors | recombinant TDP1, AlphaScreen DNA substrate cleavage | 350,000 tested, 0.28% active; further: on the % scale 0 is the no-effect control and ±100 the full control effect; nearly all actives have a fitted effect of over 40% in size
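Compounds were preincubated with Tdp1 (1 nM final) for 15 min at room temperature before substrate (15 nM final) started a 5 min reaction; beads (10 ug/ml final) were then added for 10 min before AlphaScreen detection.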
Sfp inh – qHTS Assay for Inhibitors of Bacillus subtilis Sfp phosphopantetheinyl transferase (PPTase); 4'-phosphopantetheinyl transferase ffp (Bacillus subtilis), Q9F4F7; Biochemical Sfp PPTase activity, qHTS; Potency, µM, inactives show largest response in the series, negative = inhibition, actives largely listed as inhibitors; 310,000 tested, 3.5% active; AID 1490, 2009;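 further: the enzyme is Sfp with the accession as filed and its product quenches rhodamine fluorescence; 0% = enzyme reaction without inhibitor and -100% = no enzyme wells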
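Fluorescence-quenching assay: 15 nM Sfp-PPTase preincubated 15 min at room temperature with compound, then 5 uM rhodamine-CoA and 12.5 uM BHQ-2-labelled YbbR peptide added. Fluorescence (ex 525/em 598 nm) read at start and after 30 min; difference gives rate.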
BAZ2B inh – qHTS Assay for Inhibitors of BAZ2B. Bromodomain adjacent to zinc finger domain protein 2B (Homo sapiens), Q9UIF8. AlphaScreen BAZ2B-H3K14Ac peptide displacement. Potency, µM (top dose mostly 114 µM), inactives show top-dose activity change, negative = inhibition, hits mostly inhibitors. 360,000 tested, 4.4% active. AID 504333, 2011; further: on the % scale 0 is the no-effect control and ±100 the full control effect; nearly all actives have a fitted effect of over 60% in size
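Multi-concentration screen (max 110 uM) measuring displacement of acetylated histone H3 peptide from BAZ2B by AlphaScreen, using 50 nM protein, 50 nM peptide and 10 ug/mL streptavidin donor plus Ni-chelate acceptor beads.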
JMJD2A Tudor inh – qHTS Assay for Inhibitors of JMJD2A-Tudor Domain | Lysine-specific demethylase 4A (Homo sapiens), O75164 | AlphaScreen JMJD2A-Tudor / H3K4me3 peptide binding | Potency, µM (top dose mostly 114 µM), inactives show top-dose activity change, negative = inhibition, hits mostly inhibitors | 390,000 tested, 4.4% active; further: on the % scale 0 is the no-effect control and ±100 the full control effect; nearly all actives have a fitted effect of over 50% in size
G9a inh – qHTS Assay for Inhibitors of Histone Lysine Methyltransferase G9a. 350,000 tested, 8.8% active. Potency, µM (titrated, usually from 102 µM), without a hit: at the highest dose activity, negative = inhibition, hits mostly inhibitors. G9a H3K9 monomethylation, AlphaScreen, 2 h. Histone-lysine N-methyltransferase EHMT2 (Homo sapiens), Q96KQ7; further: on the % scale 0 is the no-effect control and ±100 the full control effect; nearly all actives have a fitted effect of over 75% in size
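Methyltransferase reactions run at room temperature for 2 h (20 nM enzyme, 500 nM biotin-H3K9 peptide, 20 uM SAM) after a 15 min compound preincubation; product detected by AlphaScreen beads and anti-H3K9me1 antibody.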
* marks the source's active call; other numbers are inactive results; [ ] = remark or other dose. The call rests on the fitted dose curve; in most records, active means well fitted curve in the direction sought with a large enough effect; inconclusive means small, poorly fitted or top-dose-only effect, or another doubt; inactive means no such curve, though single readings can be large; an effect the other way counts as inactive or inconclusive. Potency means the concentration at half of the fitted maximal effect.

`CCOc1ccc(NC(=O)C(C)N2C(=O)c3ccccc3S2(=O)=O)cc1` (centres undefined) gave HP1b binding inh 37%, BAZ2B inh 11%, JMJD2A Tudor inh -11% and G9a inh -4%.
`COc1ccc(-n2cc(C(=O)NCCc3cc(OC)ccc3OC)c3ccccc3c2=O)cc1` gave HP1b binding inh -6%, TDP1 inh 12%, BAZ2B inh inconclusive, JMJD2A Tudor inh 50µM* and G9a inh inconclusive.
For COc1ccc(NS(=O)(=O)c2ccc(-c3n[nH]c(=S)n3Cc3ccccc3)cc2)cc1 the results were HP1b binding inh -15%, Sfp inh -5%, BAZ2B inh -35%, JMJD2A Tudor inh 25µM* and G9a inh 4µM*.
For CC(=O)NCc1ccc(S(=O)(=O)N2CCCN(C)CC2)cc1 the results were HP1b binding inh 4%, Sfp inh -26%, BAZ2B inh -14%, JMJD2A Tudor inh 25µM* and G9a inh 79µM*.
Screening CCOC(=O)c1c(NC(=S)N2CCOCC2)sc(C)c1C returned HP1b binding inh 6%, TDP1 inh 1%, Sfp inh 13%, BAZ2B inh -2%, JMJD2A Tudor inh -14% and G9a inh -4%[59 µM].
Screening O=C(CSc1nccn1C1CCCC1)Nc1cccc(F)c1 returned HP1b binding inh 9%, TDP1 inh 4%, BAZ2B inh 79µM*, JMJD2A Tudor inh -29% and G9a inh -16%[59 µM].
Cc1ncc(CO)c(CNc2ccc(Oc3ccccc3)cc2)c1O was read as HP1b binding inh inconclusive, Sfp inh 7%, BAZ2B inh inconclusive, JMJD2A Tudor inh inconclusive and G9a inh 71µM*.
O=C(Cn1c(=O)n(Cc2ccc3c(c2)OCO3)c(=O)c2oc3ccccc3c21)Nc1ccc(F)cc1 was read as HP1b binding inh 49%, TDP1 inh 3%, BAZ2B inh -32%, JMJD2A Tudor inh 4% and G9a inh -1%[59 µM].
For Cc1cccc(-n2c(N)cc(=O)[nH]c2=S)c1 the results were HP1b binding inh 11%, TDP1 inh 1%, Sfp inh -4%, BAZ2B inh 5%, JMJD2A Tudor inh -13% and G9a inh 50µM*.
CCOC(=O)C1=C(C)NC(=O)/C1=C\N(C)C was read as HP1b binding inh 19%, TDP1 inh -6%, Sfp inh 5%, BAZ2B inh -19%, JMJD2A Tudor inh -15% and G9a inh inconclusive.
Screening CCOC(=O)CC(=O)CSc1nccc(-c2cccnc2)n1 returned HP1b binding inh 22%, TDP1 inh 4%, Sfp inh 56µM*, BAZ2B inh -17% and JMJD2A Tudor inh -11%.
Screening COc1ccc(-c2sc3ccc(N4CCOCC4)cc3c2C#Cc2ccsc2)cc1 returned HP1b binding inh 161%, TDP1 inh -5% and JMJD2A Tudor inh 19%.
Screening O=C1C(Cl)=C(N2CCOCC2)C(=O)N1c1ccc(Br)cc1 returned HP1b binding inh 54%, Sfp inh 1%, BAZ2B inh 6%, JMJD2A Tudor inh -20% and G9a inh 45µM*.
Screening CCC(=O)N1CCc2cc(CNS(=O)(=O)c3ccc(Cl)s3)ccc21 returned HP1b binding inh 8%[57 µM], TDP1 inh 0%, BAZ2B inh -1%, JMJD2A Tudor inh -14% and G9a inh 14%[59 µM].
`Cc1cccnc1NC(=O)CCn1c(=O)oc2ccccc21` gave HP1b binding inh 28%, TDP1 inh 2%, Sfp inh 8%, BAZ2B inh -12%, JMJD2A Tudor inh 0% and G9a inh 4%.
Cc1nn(-c2ccccc2)nc1CNC(=O)c1ncoc1-c1ccccc1 was read as HP1b binding inh 61%, TDP1 inh 0%, Sfp inh -12%, BAZ2B inh 3% and JMJD2A Tudor inh 11%.
`CC1CCCN(c2nc(N(C)c3ccccc3)nc(N)c2[N+](=O)[O-])C1` (centres undefined) gave HP1b binding inh inconclusive, TDP1 inh 5%, Sfp inh 12%, BAZ2B inh inconclusive, JMJD2A Tudor inh inconclusive and G9a inh 32µM*.
Screening C/C(=N/OC(=O)C1CC1)c1cc(-c2ccc(Cl)cc2)no1 returned HP1b binding inh 38%, TDP1 inh 0%, Sfp inh 12%, BAZ2B inh 7% and JMJD2A Tudor inh -9%.
`CCOc1cccc(-c2cc(-c3n[nH]c(=S)n3CC)c3ccccc3n2)c1` gave HP1b binding inh -16%, TDP1 inh 12%, Sfp inh inconclusive, BAZ2B inh inconclusive, JMJD2A Tudor inh inconclusive and G9a inh inconclusive.
`COc1ccccc1N1CCN(CCCCOc2cccc3ccccc23)CC1` gave HP1b binding inh -19%, TDP1 inh 11%, Sfp inh -18%, BAZ2B inh 35µM*, JMJD2A Tudor inh inconclusive and G9a inh 45µM*.
For NC(=S)n1[nH]c(-c2ccc([N+](=O)[O-])cc2)c(N=Nc2ccccc2[N+](=O)[O-])c1=O the results were HP1b binding inh -6%, TDP1 inh 0%, Sfp inh 7%, BAZ2B inh 40µM*, JMJD2A Tudor inh inconclusive and G9a inh 1%.
`Cc1cccc(NC2(C(=O)O)CCCC2)c1` gave HP1b binding inh -17% and JMJD2A Tudor inh 35µM*.
N#Cc1c(-c2ccccc2)cc(-c2cccs2)nc1SCC(=O)O was read as HP1b binding inh 4%, Sfp inh 56µM*, BAZ2B inh -5%, JMJD2A Tudor inh -13% and G9a inh 8.9µM*.
`COc1ccc(CC(=O)NNC(=O)c2cc(C)[nH]n2)cc1` gave HP1b binding inh 15%, TDP1 inh 2%[56.1 µM], Sfp inh -15%, BAZ2B inh -16%, JMJD2A Tudor inh inconclusive and G9a inh 22%.
